From the supplement of paper PMC7366291
Structures can show the parent of a compound that is named as a salt. ± gives the standard deviation or the standard deviation of the averaged measurements.

Assays:
Details in all cases: 25 µM; exposure: 24-48 hpf
[1] = tested on: Danio rerio Tg(wt1b:EGFP) embryo, pronephros; assay: glomerular separation, fold change vs DMSO control; higher = glomeruli further apart (abnormal)
Procedure, shortened: (§1)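 Dechorionated Tg(wt1b:EGFP) zebrafish embryos were treated with 25 μM compound in 0.5% DMSO, in HEPES-buffered E3 with 0.003% PTU, from 24 to 48 hpf at 28.5°C. On maximum projections of dorsal pronephros images, 16 hand-placed reference points in Fiji gave distances and angles, and values more than 2 SD from the feature mean were left out. Results are fold changes over the mean of same-day DMSO-treated embryos.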

[2] = tested on: Danio rerio Tg(wt1b:EGFP) embryo, pronephros; assay: glomerular width (mean of left and right), fold change vs DMSO control; higher = wider glomerulus
Procedure, shortened: as §1

[3] = tested on: Danio rerio Tg(wt1b:EGFP) embryo, pronephros; assay: fraction of imaged embryos annotated as normal kidney; higher = less nephrotoxic; extreme values may be limits of the assay
Procedure, shortened: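 Tricaine-anaesthetised Tg(wt1b:EGFP) zebrafish larvae were oriented dorsally in agarose-filled 96-well plates, and their pronephroi were recorded by widefield fluorescence at 470 nm in 10 z-slices. Before this, the dechorionated embryos had been exposed in 12-well plates to 25 μM compound in 0.5% DMSO and 5 mM HEPES-buffered E3 with 0.003% PTU, from 24 to 48 hpf at 28.5°C. Maximum projections were annotated manually for each embryo, and the read-out is the fraction per treatment classed as normal kidney.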

[4] = tested on: Danio rerio Tg(wt1b:EGFP) embryo, pronephros; assay: pronephric angle neck segment to proximal convoluted tubule (mean of left and right), fold change vs DMSO control; higher = larger pronephric angle
Procedure, shortened: as §1

Structure (SMILES)	glomerular separation [1]	glomerular width [2]	fraction of imaged embryos annotated as normal kidney [3]	pronephric angle neck segment [4]
O=C(CCCN1CCC(O)(c2ccc(Cl)cc2)CC1)c1ccc(F)cc1 [Haloperidol]	1.19 ± 0.53	0.918 ± 0.086	0.833	0.974 ± 0.046
Clc1ccc(COC(Cn2ccnc2)c2ccc(Cl)cc2Cl)cc1 (configuration not stated) [Econazole nitrate]	2.58 ± 1.3	0.9791 ± 0.0056	0.417	1.2 ± 0.0047
NCCC[C@H](N)CC(=O)N[C@H]1CNC(=O)[C@H]([C@H]2C[C@H](O)NC(N)=N2)NC(=O)/C(=C/NC(N)=O)NC(=O)[C@H](CO)NC(=O)[C@H](CO)NC1=O [Viomycin sulfate]	1.23 ± 0.3	0.86 ± 0.0024	0.833	1.07 ± 0.088
CN(C)CCC(c1ccc(Br)cc1)c1ccccn1 (configuration not stated) [Brompheniramine maleate]	0.985 ± 0.22	1.04 ± 0.065	1	1.05 ± 0.056
CO/N=C(\C(=O)N[C@@H]1C(=O)N2C(C(=O)O)=C(COC(C)=O)CS[C@H]12)c1csc(N)n1 [Cefotaxime sodium salt]	0.857 ± 0.26	0.957 ± 0.011	0.909	0.982 ± 0.017
CC(C)NCC(O)c1cc(O)cc(O)c1 (configuration not stated) [Metaproterenol sulfate, orciprenaline sulfate]	1.08 ± 0.74	1.02 ± 0.014	0.909	1.08 ± 0.07
CC(=O)[C@@]12O[C@](C)(c3ccccc3)O[C@@H]1C[C@H]1[C@@H]3CCC4=CC(=O)CC[C@]4(C)[C@H]3CC[C@@]12C [Algestone acetophenide]	1.76 ± 0.84	1.05 ± 0.047	0.5	1.02 ± 0.048
OCCN(CCO)c1nc(N2CCCCC2)c2nc(N(CCO)CCO)nc(N3CCCCC3)c2n1 [Dipyridamole]	0.687 ± 0.13	0.982 ± 0.046	0.8	1.017 ± 0.0071
O=C(Cn1ccnc1[N+](=O)[O-])NCCO [Etanidazole]	0.807 ± 0.34	1.06 ± 0.014	0.917	0.9304 ± 0.004
CCC[C@H](N[C@@H](C)C(=O)N1[C@H](C(=O)O)C[C@@H]2CCCC[C@@H]21)C(=O)OCC [Perindopril]	0.827 ± 0.34	1.09 ± 0.028	0.917	0.98 ± 0.026
CCN(CC)CCOC(=O)C(Cc1cccc2ccccc12)CC1CCCO1 (configuration not stated) [Nafronyl oxalate]	1.2 ± 0.63	0.945 ± 0.058	0.583	1.04 ± 0.054
Cc1cc(NC(=O)C2=C(O)c3ccccc3S(=O)(=O)N2C)no1 [Isoxicam]	1.19 ± 0.55	1.04 ± 0.034	0.917	1.02 ± 0.036
Clc1ccc2nsnc2c1NC1=NCCN1 [Tizanidine hydrochloride]	1.02 ± 0.43	1.01 ± 0.016	0.833	0.984 ± 0.036
CN1CCCN=C1/C=C/c1cccc(O)c1 [Oxantel pamoate]	0.88 ± 0.16	1.012 ± 0.0033	0.917	1.03 ± 0.034
O=C(OCC(O)CO)c1ccccc1Nc1ccnc2cc(Cl)ccc12 (configuration not stated) [Glafenine hydrochloride]	1.05 ± 0.26	1.02 ± 0.04	0.833	1.02 ± 0.017
CCCC1O[C@@H]2C[C@H]3[C@@H]4CCC5=CC(=O)C=C[C@]5(C)[C@H]4[C@@H](O)C[C@]3(C)[C@]2(C(=O)CO)O1 (some centres not stated) [Budesonide]	0.957 ± 0.24	1.29 ± 0.049	0.833	1.04 ± 0.12
CCc1nc(N)nc(N)c1-c1ccc(Cl)cc1 [Pyrimethamine]	0.78 ± 0.26	1.15 ± 0.041	0.75	0.974 ± 0.018
O=C(O)c1cc(/N=N/c2ccc(S(=O)(=O)Nc3ccccn3)cc2)ccc1O [Sulfasalazine]	0.959 ± 0.28	1.02 ± 0.016	0.917	0.999 ± 0.034
CCOC(=O)c1ccc(N)cc1 [Benzocaine]	1.45 ± 0.34	0.901 ± 0.021	0.833	1.02 ± 0.016
CCCNC(C)C(=O)Nc1ccccc1C (configuration not stated) [Prilocaine hydrochloride]	1.28 ± 1.1	0.947 ± 0.032	0.75	1.02 ± 0.081
CCC(=O)OCC(=O)[C@@]1(OC(=O)CC)[C@H](C)C[C@H]2[C@H]3[C@H]([C@@H](O)C[C@@]21C)[C@@]1(C)C=CC(=O)C=C1C[C@H]3Cl [Alclometasone dipropionate]	1.33 ± 0.61	1.23 ± 0.026	0.333	1.0427 ± 2.1e-05
OC(CCN1CCCCC1)(c1ccccc1)C1CCCCC1 (configuration not stated) [Trihexyphenidyl-D,L Hydrochloride]	0.867 ± 0.41	0.97 ± 0.04	0.833	0.985 ± 0.056
O=C1c2ccccc2S(=O)(=O)N1CCCCN1CCN(c2ncccn2)CC1 [Ipsapirone]	1.28 ± 0.67	0.908 ± 0.038	0.917	1.054 ± 0.0035
NC(=O)c1cccnc1 [Nicotinamide]	1 ± 0.22	1.022 ± 0.0032	0.909	0.985 ± 0.059
CC1Cc2ccccc2N1NC(=O)c1ccc(Cl)c(S(N)(=O)=O)c1 (configuration not stated) [Indapamide]	1.2 ± 0.88	0.904 ± 0.058	0.909	0.988 ± 0.041
CCN(CCCCOC(=O)c1ccc(OC)c(OC)c1)C(C)Cc1ccc(OC)cc1 (configuration not stated) [Mebeverine hydrochloride]	0.925 ± 0.3	0.986 ± 0.044	0.833	0.965 ± 0.017
C[C@@]1(O)CCOC(=O)C1 [Mevalonic-D, L acid lactone]	0.897 ± 0.23	1.09 ± 0.03	0.75	1.062 ± 0.0042
CN(C)CCn1nnnc1SCC1=C(C(=O)O)N2C(=O)[C@@H](NC(=O)Cc3csc(N)n3)[C@H]2SC1 [Cefotiam hydrochloride]	1.46 ± 0.87	0.929 ± 0.014	0.917	1.08 ± 0.14
